From the supplement of paper PMC3342239 come the findings set out here.

Structures are written as SMILES. Where a name gives a salt, the structure may show the parent alone.

For this assay, the system named is Saccharomyces cerevisiae. Briefly: fraction of cells in G1 phase (DNA content, flow cytometry); higher = more cells with unreplicated DNA (G1 delay). The conditions noted are these: temperature: 30 C; YPD; JTY2953 pdr5 snq2 (sensitized); drug added to: cultures diluted from stationary phase; 6-7 h. The gist of the method:
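S. cerevisiae in YPD at 30°C was dosed with library drugs, using a final 20 µg/ml for sensitized JTY2953 diluted 1∶200 from overnight and fixed at 6–7 h, or dosing dividing JTY2953 (fixed at 6 h) and BY4741 (fixed at 4.33 h). Ethanol-fixed, SYTOX Green-stained cells were read by flow cytometry (10,000 events). The G1 fraction is taken as the Dean-Jett-Fox G1 peak area divided by the G1 and G2/M areas combined.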
As to `O=P(O)(O)C(Cl)(Cl)P(=O)(O)O` [Clodronate disodium] (81.6683 µM), the “fraction of cells in G1 phase” value was 0.505.

Take `NC(=O)c1ncn([C@@H]2O[C@H](CO)[C@@H](O)[C@H]2O)n1` [Ribavirin] (81.8972 µM): the “fraction of cells in G1 phase” value was determined as 0.481. In the case of `Nc1ncnc2c1ncn2[C@@H]1O[C@H](CO)[C@@H](O)[C@@H]1O` [Vidarabine] (74.8374 µM), the “fraction of cells in G1 phase” value turned out to be 0.481. The result for `Cc1ncc([N+](=O)[O-])n1CCO` [Metronidazole] (116.852 µM) reads 0.422; that for `C[N+](C)(C)[C@@H](Cc1c[nH]c(=S)[nH]1)C(=O)[O-]` [Ergothioneine] (87.2209 µM), 0.464. The same measure for `CC(=O)OCC(CCn1cnc2cnc(N)nc21)COC(C)=O` [Famciclovir] (62.2396 µM): 0.505; for `CC1(C)S[C@@H]2[C@H](NC(=O)COc3ccccc3)C(=O)N2[C@H]1C(=O)O` [Pencillin v potassium] (57.2429 µM): 0.461. The result for `CC(C[N+](C)(C)C)OC(N)=O` (stereo not drawn) [Carbamyl-beta-methylcholine Cl] (124.05 µM) reads 0.5. For the compound `COc1cc(Cc2cnc(N)nc2N)cc(OC)c1OC` [Trimethoprim] (68.8884 µM), the “fraction of cells in G1 phase” value was 0.486. The result for `C=C[C@H]1CN2CC[C@H]1C[C@H]2[C@H](O)c1ccnc2ccc(OC)cc12` [Quinine] (55.417 µM) reads 0.5. The result for `Cc1oncc1C(=O)Nc1ccc(C(F)(F)F)cc1` [Leflunomide] (74.0157 µM) reads 0.555; that for `CCC[C@@H]1C[C@@H](C(=O)N[C@@H]([C@H]2O[C@H](SC)[C@H](O)[C@@H](O)[C@H]2O)[C@H](C)Cl)N(C)C1` [Clindamycin HCl] (47.0598 µM), 0.505; that for `O=c1[nH]c(=O)n([C@H]2C[C@H](O)[C@@H](CO)O2)cc1I` [Idoxuridine] (56.4808 µM), 0.515. Turning to `CCOc1nc2cccc(C(=O)O)c2n1Cc1ccc(-c2ccccc2-c2nnn[nH]2)cc1` [Candesartan] (45.4065 µM), the “fraction of cells in G1 phase” value stood at 0.506. The same measure for `C[C@H]1[C@H](NC(=O)/C(=N\OC(C)(C)C(=O)O)c2csc(N)n2)C(=O)N1S(=O)(=O)O` [Aztreonam] (45.9309 µM): 0.489; for `C[C@@H](O[C@H]1OCCN(Cc2n[nH]c(=O)[nH]2)[C@H]1c1ccc(F)cc1)c1cc(C(F)(F)F)cc(C(F)(F)F)c1` [Aprepitant] (37.4225 µM): 0.493; for `COc1cc(CNC(=O)CCCC/C=C/C(C)C)ccc1O` [Capsaicin] (65.4834 µM): 0.556. `Nc1nc(=O)n([C@@H]2CS[C@H](CO)O2)cc1F` [Emtricitabine] (80.8899 µM): the “fraction of cells in G1 phase” value amounted to 0.481. Consider `Cc1cc2c(OCC(CNC(C)(C)C)OC(=O)c3ccccc3)cccc2[nH]1` (centres undefined) [Bopindolol malonate] (52.5636 µM), for which the “fraction of cells in G1 phase” value stood at 0.517.

As to `CO[C@H]1/C=C/O[C@@]2(C)Oc3c(C)c(O)c4c(O)c(c(/C=N/N5CCN(C)CC5)c(O)c4c3C2=O)NC(=O)/C(C)=C\C=C\[C@H](C)[C@H](O)[C@@H](C)[C@@H](O)[C@@H](C)[C@H](OC(C)=O)[C@@H]1C` [Rifampicin] (24.3025 µM), the “fraction of cells in G1 phase” value is 0.502. The result for `CS(=O)(=O)Nc1ccc([N+](=O)[O-])cc1Oc1ccccc1` [Nimesulide] (64.8687 µM) reads 0.58; that for `CNC(=C[N+](=O)[O-])NCCSCc1ccc(CN(C)C)o1` [Ranitidine HCl] (63.6114 µM), 0.501; that for `CN(C(=O)CCCOc1ccc2[nH]c(=O)ccc2c1)C1CCCCC1` [Cilostamide] (58.4041 µM), 0.499.

`CC(=O)Nc1ccc(CC(=O)O)cc1` [Actarit] (103.52 µM): the “fraction of cells in G1 phase” value is 0.521.

`COc1ccc2c3c1O[C@H]1C[C@@H](O)C=C[C@@]31CCN(C)C2` [Galanthamine HBr] (69.5987 µM): the “fraction of cells in G1 phase” value stood at 0.538. The result for `COc1ccc2[nH]c([S@@+]([O-])Cc3ncc(C)c(OC)c3C)nc2c1` [Esomeprazole potassium] (57.9 µM) reads 0.522; that for `Cc1cn([C@H]2C[C@H](N=[N+]=[N-])[C@@H](CO)O2)c(=O)[nH]c1=O` [3'-azido-3'-deoxythymidine] (74.8374 µM), 0.488; that for `CCc1ccc(CCOc2ccc(CC3SC(=O)NC3=O)cc2)nc1` (centres undefined) [Pioglitazone] (56.1093 µM), 0.477. The same measure for `CCOC(=O)OC(C)OC1=C(C(=O)Nc2ccccn2)N(C)S(=O)(=O)c2ccccc21` (centres undefined) [Ampiroxicam] (44.6957 µM): 0.5.
